Laboratory results: PubChem BioAssay (NCATS)
Records with an inconclusive call do not appear. Activity calls are given as the source filed them. Calls come from the whole dose curve; as a rule, active = well fitted curve in the direction sought with a large enough effect; inconclusive = small, poorly fitted or top-dose-only effect, or another doubt; inactive = no such curve, though single readings can be large; an effect the other way counts as inactive or inconclusive.

What was measured:
[1] = qHTS of pediatric cancer cell lines to identify multiple opportunities for drug repurposing: Primary screen for Saos-2 cells (AID 1347097); note: nearly all actives have a fitted effect of over 40% in size; note: potency is the fitted concentration of half-maximal effect
In short: (§1)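 ATP-based luminescence (CellTiter-Glo) quantifies viability after a 48-hour exposure. Compounds are dosed across 8 or 11 final concentrations; DMSO and 2.3 µM bortezomib serve as controls.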

[2] = qHTS of pediatric cancer cell lines to identify multiple opportunities for drug repurposing: Primary screen for OHS-50 cells (AID 1347103); note: nearly all actives have a fitted effect of over 40% in size; note: potency is the fitted concentration of half-maximal effect
In short: (§2)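 Cells (500-1,000/well) rested 5 h, then received compounds for 48 h; metabolically active cells were measured by CellTiter-Glo luminescence. Final concentrations spanned up to 46 µM (MIPE, 11-point) or 0.59 nM-46 µM (NPC, 8-point) in primary screens, 11-point in follow-ups.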

[3] = qHTS of pediatric cancer cell lines to identify multiple opportunities for drug repurposing: Primary screen for MG 63 (6-TG R) cells (AID 1347105); note: nearly all actives have a fitted effect of over 50% in size; note: potency is the fitted concentration of half-maximal effect
In short: as §1

[4] = qHTS of pediatric cancer cell lines to identify multiple opportunities for drug repurposing: Primary screen for control Hh wild type fibroblast cells (AID 1347106); note: nearly all actives have a fitted effect of over 55% in size; note: potency is the fitted concentration of half-maximal effect
In short: (§3)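 Viability after 48 h compound treatment at 37C, 500-1,000 cells/well, read as ATP luminescence with CellTiter-Glo. Primary screens used 11-point (MIPE, 0.78 nM-46 µM) or 8-point (NPC, 0.59 nM-46 µM) final concentrations; follow-up screens used 11-point dilutions.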

[5] = qHTS of pediatric cancer cell lines to identify multiple opportunities for drug repurposing: Primary screen for Rh30 cells (AID 1347107); note: series mostly up to about 46 µM; nearly all actives have a fitted effect of over 75% in size
In short: as §3

[6] = qHTS of pediatric cancer cell lines to identify multiple opportunities for drug repurposing: Primary screen for NB1643 cells (AID 1347099); note: nearly all actives have a fitted effect of over 50% in size; note: potency is the fitted concentration of half-maximal effect
In short: as §1

[7] = qHTS of pediatric cancer cell lines to identify multiple opportunities for drug repurposing: Primary screen for LAN-5 cells (AID 1347100); note: potency is the fitted concentration of half-maximal effect
In short: as §3

[8] = qHTS of pediatric cancer cell lines to identify multiple opportunities for drug repurposing: Primary screen for BT-12 cells (AID 1347101); note: nearly all actives have a fitted effect of over 25% in size; note: potency is the fitted concentration of half-maximal effect
In short: as §2

[9] = qHTS of pediatric cancer cell lines to identify multiple opportunities for drug repurposing: Primary screen for RD cells (AID 1347104); note: nearly all actives have a fitted effect of over 55% in size
In short: as §1

[10] = qHTS of pediatric cancer cell lines to identify multiple opportunities for drug repurposing: Primary screen for SK-N-SH cells (AID 1347098); note: nearly all actives have a fitted effect of over 65% in size; note: potency is the fitted concentration of half-maximal effect
In short: as §2

[11] = qHTS of pediatric cancer cell lines to identify multiple opportunities for drug repurposing: Primary screen for Rh18 cells (AID 1347102); note: nearly all actives have a fitted effect of over 65% in size
In short: as §3

[12] = qHTS of pediatric cancer cell lines to identify multiple opportunities for drug repurposing: Primary screen for Rh41 cells (AID 1347108);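 note: series mostly up to about 46 µM; luminescence drop marks cytotoxic hits; nearly all actives have a fitted effect of over 70% in size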
In short: as §1

[13] = qHTS of pediatric cancer cell lines to identify multiple opportunities for drug repurposing: Confirmatory screen for NB1643 cells (AID 1347109); note: nearly all actives have a fitted effect of over 45% in size; note: potency is the fitted concentration of half-maximal effect
In short: as §3

[14] = qHTS of pediatric cancer cell lines to identify multiple opportunities for drug repurposing: Confirmatory screen for A673 cells (AID 1347110); details: A673 Ewing sarcoma cell viability; note: potency is the fitted concentration of half-maximal effect; nearly all actives have a fitted effect of over 65% in size
In short: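 Cells plated at 500-1,000/well were treated five hours later with multi-point dilutions up to 46 µM final. After two days, CellTiter-Glo was added and luminescence read.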

[15] = qHTS of pediatric cancer cell lines to identify multiple opportunities for drug repurposing: Confirmatory screen for BT-12 cells (AID 1347112); note: nearly all actives have a fitted effect of over 55% in size; note: potency is the fitted concentration of half-maximal effect
In short: as §3

[16] = qHTS of pediatric cancer cell lines to identify multiple opportunities for drug repurposing: Confirmatory screen for LAN-5 cells (AID 1347113); note: nearly all actives have a fitted effect of over 65% in size; note: potency is the fitted concentration of half-maximal effect
In short: as §3

[17] = qHTS of pediatric cancer cell lines to identify multiple opportunities for drug repurposing: Confirmatory screen for DAOY cells (AID 1347114); note: nearly all actives have a fitted effect of over 65% in size; note: potency is the fitted concentration of half-maximal effect
In short: (§4)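 Viability measured as metabolically active cells via CellTiter-Glo luminescence following 48 hours of compound exposure, 11-point dilutions in confirmatory testing. 500-1,000 cells/well plated 5 hours before dosing; controls were DMSO and 2.3 µM bortezomib.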

[18] = qHTS of pediatric cancer cell lines to identify multiple opportunities for drug repurposing: Confirmatory screen for NB-EBc1 cells (AID 1347115); note: nearly all actives have a fitted effect of over 45% in size; note: potency is the fitted concentration of half-maximal effect
In short: as §3

[19] = qHTS of pediatric cancer cell lines to identify multiple opportunities for drug repurposing: Confirmatory screen for SJ-GBM2 cells (AID 1347116); note: nearly all actives have a fitted effect of over 60% in size
In short: as §4

[20] = qHTS of pediatric cancer cell lines to identify multiple opportunities for drug repurposing: Confirmatory screen for SK-N-MC cells (AID 1347111); details: SK-N-MC cell viability;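 note: potency is the fitted concentration of half-maximal effect; cells exposed to compound for 48 h before the readout; nearly all actives have a fitted effect of over 70% in size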
In short: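 SK-N-MC cells at 500-1,000 cells/well in growth media were pre-incubated 5 h, then exposed to compounds at 11-point dilutions for 48 h at 37 degrees C, 5% CO2. Viability was read as CellTiter-Glo luminescence.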

Measured: Potency

COC(=O)C1=C(C)NC(C)=C(C(=O)OCC(C)C)C1c1ccccc1[N+](=O)[O-] (configuration not stated)
inactive: [1] | [3] | [4] | [5]
active: [2] 24.6 µM

NC(=O)C(c1ccccc1)(c1ccccc1)[C@@H]1CCN(CCc2ccc3c(c2)CCO3)C1
inactive: [6] | [7] | [8] | [9] | [3] | [4] | [5]

CCCOC(=O)c1ccc(O)cc1
inactive: [10] | [6] | [7] | [8] | [11] | [9] | [3] | [4] | [5] | [12]

Nc1ccc([N+](=O)[O-])cc1O
active: [14] 2.14 µM
inactive: [11] | [5] | [13] | [15] | [16] | [17] | [18] | [19]

CCCSc1ccc2nc(NC(=O)OC)[nH]c2c1
active: [1] 4.22 µM | [7] 1.19 µM | [8] 2.76 µM | [2] 0.872 µM | [3] 0.668 µM | [13] 2 µM | [14] 2 µM | [20] 1.58 µM | [15] 25.1 µM | [16] 8.91 µM | [17] 1.26 µM
inactive: [4] | [5]

Cc1c(C(=O)O)c(O)cc2c1C(=O)c1c(O)c([C@@H]3O[C@H](CO)[C@@H](O)[C@H](O)[C@H]3O)c(O)c(O)c1C2=O
inactive: [10] | [6] | [5]

CC(C)(C)c1nnc(NS(=O)(=O)c2ccc(N)cc2)s1
inactive: [10] | [6] | [7] | [8] | [11] | [2] | [3] | [4] | [5]

COC(=O)C1=C(C)NC(C)=C(C(=O)OCC(C)=O)C1c1ccccc1[N+](=O)[O-] (configuration not stated)
inactive: [7] | [11] | [5]

NCCO
inactive: [7] | [8] | [11] | [2] | [3] | [4] | [5] | [12]

CC(C(=O)O)c1ccc(C(=O)c2cccs2)cc1 (configuration not stated)
inactive: [10] | [6] | [7] | [8] | [11] | [2] | [9] | [3] | [4] | [5] | [12]

Oc1c(Br)cc(Br)c2cccnc12
inactive: [4] | [19]
active: [1] 11.9 µM | [8] 27.6 µM | [2] 15.5 µM | [3] 21.1 µM | [13] 26.1 µM | [14] 11.7 µM | [20] 1.17 µM | [16] 18.5 µM | [18] 26.1 µM

O=C(O)c1cc(O)c(O)c(O)c1
inactive: [6] | [7] | [8] | [11] | [2] | [3] | [4] | [5] | [12]

CCOc1ccc2nc(S(N)(=O)=O)sc2c1
inactive: [10] | [6] | [7] | [8] | [11] | [2] | [3] | [4] | [5] | [12]

O=c1cc(-c2ccccc2)oc2ccccc12
inactive: [7] | [11] | [9] | [3] | [4] | [12]

Cc1nc2ccccc2n1Cc1ccc(Cl)cc1
active: [2] 3.47 µM
inactive: [11] | [3] | [4] | [5]

c1ccc(CCNc2nc(-c3ccccc3)cs2)cc1
inactive: [6] | [7] | [11] | [3] | [4] | [5] | [12]

C#CC1(O)CC[C@H]2[C@@H]3CCC4=CCCC[C@@H]4[C@H]3CC[C@@]21C (some centres not stated)
active: [3] 21.1 µM
inactive: [7] | [11] | [4] | [5] | [12]

O=c1[nH]c2ccccc2n1CCCN1CCN(C(c2ccccc2)c2ccccc2)CC1
inactive: [6] | [3] | [4] | [5]
active: [10] 24.4 µM | [2] 15.5 µM

CN(C)c1ccc(N=NS(=O)(=O)O)cc1
inactive: [11] | [2] | [3] | [4] | [5]

O=Cc1ccc(O)c(O)c1O
inactive: [8] | [2] | [3] | [4] | [5] | [12]

Cc1ccc2c(n1)Oc1ccc(C(C)C(=O)OCC(=O)N(C)C)cc1C2 (configuration not stated)
inactive: [10] | [6] | [7] | [8] | [11] | [2] | [3] | [4] | [5]

Nc1nc2ccc([N+](=O)[O-])cc2s1
inactive: [1] | [7] | [3] | [4] | [5] | [12]
active: [2] 25.2 µM

O=C(CS)Nc1ccccc1
inactive: [10] | [8] | [11] | [2] | [3] | [5]
active: [4] 16.8 µM

C#C[C@]1(O)CC[C@H]2[C@@H]3CCc4cc(O)ccc4[C@H]3CC[C@@]21C
inactive: [3] | [4] | [5]
active: [1] 8.41 µM | [2] 24.6 µM

Cc1cc(O)c2ccccc2c1O
active: [10] 34.4 µM | [6] 18.8 µM | [3] 26.6 µM
inactive: [4]

CC(=O)SCC(CC(=O)c1ccc(C)cc1)C(=O)O (configuration not stated)
inactive: [6] | [7] | [8] | [11] | [2] | [3] | [4] | [5]

Nc1ccc(O)c([N+](=O)[O-])c1
inactive: [6] | [11] | [2] | [3] | [4] | [5] | [12]

COc1cc(NC(C)CCCN)c2ncccc2c1 (configuration not stated)
active: [1] 23.7 µM | [2] 24.6 µM
inactive: [7] | [3] | [4] | [5]
